# Test results reported in PubChem BioAssay (Tox21).
# A number with no mark means an inactive call. Records with an inconclusive call do not appear. Entries that show only a call come without a potency. Activity calls are given as the source filed them. Unless noted, calls come from the whole dose curve; as a rule, active = well fitted curve in the direction sought with a large enough effect in the repeat runs; inconclusive = weak or mixed curves; inactive = no such curve, though single readings can be large; an effect the other way counts as inactive or inconclusive.
# Experiments:
# [1] = qHTS assay to identify small molecule agonists of the hypoxia (HIF-1) signaling pathway - cell viability counter screen (AID 1224844; calls by dose curve; note: nearly all actives have a fitted effect of over 50% in size; note: potency is the fitted concentration of half-maximal effect)
# In short: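 Tox21 10K compounds were added to HRE-bla ME-180 cells (0.5% dialyzed FBS) and incubated 17 hrs at 37C; ATP-based CellTiter-Glo luminescence then reported cell viability in the same wells.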
# [2] = qHTS assay to identify small molecule agonists of H2AX (AID 1224845; active = well fitted activation curve with a large enough effect in the signal ratio in the repeat runs, not every such curve was filed as active; the % refers to the signal ratio; note: potency is the fitted concentration of half-maximal effect)
# In short: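 Wild-type CHO-K1 cells, plated overnight, exposed 3hr at 37C to 15 concentrations (0.76% DMSO final). Lysed, then HTRF anti-pH2AX (S139) cryptate and anti-H2AX-d2 antibodies, 24 hr room temperature; 665/620 nm emission read.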
# [3] = qHTS assay to identify small molecule antagonists of the estrogen related receptor (ERR) signaling pathway from Tox21 library (AID 1224848); note: nearly all actives have a fitted effect of over 50% in size
# In short: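 ERR reporter cell line (from NTP) seeded 2,000 cells/well, rested 6 h at 37 C/5% CO2, then pin-dosed with compounds in DMSO. After 18 h at 37 C, ONE-Glo added; luminescence read after 30 min at room temperature.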
# [4] = qHTS assay to identify small molecule agonists of the estrogen related receptor (ERR) signaling pathway from Tox21 library (AID 1224849; calls by dose curve; note: nearly all actives have a fitted effect of over 15% in size); details: ERR reporter cell line, ONE-Glo luciferase, 18 h; at 92.4 µM (top of the series) unless noted
# In short: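 Agonist signal is luciferase luminescence from an ERR reporter cell line treated 18 h at 37 C with DMSO-dissolved compounds, read 30 min after ONE-Glo addition at room temperature.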
# [5] = qHTS RealTime-Glo MT Cell Viability Assay in HepG2 cells - 24 hour (AID 1224867); note: nearly all actives have a fitted effect of over 50% in size
# In short: (§1)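 Cell number in HepG2 cultures estimated from NanoLuc luminescence generated by metabolic reduction of a prosubstrate by living cells. The homogeneous, nonlytic format allowed repeated reads at 0, 8, 16, 24, 32 and 40 h of compound exposure.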
# [6] = qHTS RealTime-Glo MT Cell Viability Assay in HEK293 cells - 32 hour (AID 1224868); note: nearly all actives have a fitted effect of over 50% in size; note: potency is the fitted concentration of half-maximal effect
# In short: (§2)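 Homogeneous bioluminescent viability format in HEK293 cells (600 cells/well). Following 5 h at 37 C/5% CO2, 23 nL compound was pintooled; the signal was measured repeatedly during 40 h incubation.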
# [7] = A CellTox Green Cytotoxicity Assay to monitor cytotoxicity in HEK293 cells - 0 hour (AID 1224869); note: nearly all actives have a fitted effect of over 50% in size
# In short: (§3)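 Cytotoxicity was tracked continuously in HEK293 cells by a DNA-binding dye excluded from viable cells. Compounds were transferred in DMSO 5 h after seeding; fluorescence was recorded at intervals up to 40 h.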
# [8] = qHTS RealTime-Glo MT Cell Viability Assay in HepG2 cells - 40 hour (AID 1224870); note: nearly all actives have a fitted effect of over 50% in size
# In short: (§4)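 HepG2 cells (600/well) mixed with RealTime-Glo MT reagent, settled 5 h at 37 C/5% CO2 before compound addition. Nonlytic NanoLuc luminescence from viable-cell prosubstrate reduction read repeatedly during 40 h treatment at 37 C.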
# [9] = A CellTox Green Cytotoxicity Assay to monitor cytotoxicity in HEK293 cells - 40 hour (AID 1224871); note: nearly all actives have a fitted effect of over 45% in size; note: potency is the fitted concentration of half-maximal effect
# In short: as §3
# [10] = qHTS RealTime-Glo MT Cell Viability Assay in HEK293 cells - 16 hour (AID 1224872)
# In short: as §2
# [11] = qHTS RealTime-Glo MT Cell Viability Assay in HepG2 cells - 8 hour (AID 1224873); note: nearly all actives have a fitted effect of over 55% in size
# In short: as §4
# [12] = qHTS RealTime-Glo MT Cell Viability Assay in HEK293 cells - 40 hour (AID 1224874); details: RealTime-Glo luminescence; max response: hits give low values; note: nearly all actives have a fitted effect of over 50% in size; note: potency is the fitted concentration of half-maximal effect
# In short: (§5)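 Nonlytic bioluminescent viability monitoring. HEK293 at 600 cells/well with reagent; 5 h settle; compound transfer by pintool; plates held at 37 C and read at set time points.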
# [13] = A CellTox Green Cytotoxicity Assay to monitor cytotoxicity in HEK293 cells - 24 hour (AID 1224875); note: nearly all actives have a fitted effect of over 45% in size
# In short: as §3
# [14] = A CellTox Green Cytotoxicity Assay to monitor cytotoxicity in HepG2 cells - 16 hour (AID 1224876); note: nearly all actives have a fitted effect of over 45% in size
# In short: (§6)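 Real-time, homogeneous cytotoxicity readout: dead-cell DNA staining by CellTox Green in HepG2 monolayers, fluorescence measured at timed intervals up to 40 h of continuous compound exposure.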
# [15] = qHTS RealTime-Glo MT Cell Viability Assay in HepG2 cells - 32 hour (AID 1224877); note: nearly all actives have a fitted effect of over 55% in size; note: potency is the fitted concentration of half-maximal effect
# In short: as §1
# [16] = A CellTox Green Cytotoxicity Assay to monitor cytotoxicity in HepG2 cells - 24 hour (AID 1224878); note: nearly all actives have a fitted effect of over 45% in size; note: potency is the fitted concentration of half-maximal effect
# In short: as §6
# [17] = A CellTox Green Cytotoxicity Assay to monitor cytotoxicity in HepG2 cells - 40 hour (AID 1224879); note: nearly all actives have a fitted effect of over 40% in size; note: potency is the fitted concentration of half-maximal effect
# In short: as §6
# [18] = qHTS RealTime-Glo MT Cell Viability Assay in HEK293 cells - 0 hour (AID 1224880)
# In short: as §5
# [19] = qHTS assay to identify small molecule agonists of the hypoxia (HIF-1) signaling pathway (AID 1224846; active = well fitted activation curve with a large enough effect in the signal ratio in the repeat runs, not every such curve was filed as active; the % refers to the signal ratio)
# In short: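 Steps: seed ME-180 HRE-bla cells (2,000/well, 0.5% dialyzed FBS); incubate 5 hrs at 37C; pin-transfer compounds or DMSO; incubate 17 hrs; add LiveBLAzer B/G substrate CCF4-AM; measure reporter activation by FRET.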
# [20] = qHTS assay to identify small molecule agonists of H2AX - cell viability counter screen (AID 1224847; calls by dose curve; note: top concentration of the series differs between compounds; nearly all actives have a fitted effect of over 30% in size)
# In short: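 Cytotoxicity counter screen in wild-type CHO-K1 cells: a 3 hr compound treatment at 37C across 15 concentrations, followed by CellTiter-Glo luminescence to gauge viable cells.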
structure (smiles),measurement,setting,value
N=C(N=C(N)N)N1CCOCC1,Potency,[1],inactive
same,Potency,[2],inactive
same,Potency,[3],inactive
same,"activity change, positive = activation",[4],10.8% [at 42.5 µM]
same,Potency,[5],inactive
same,Potency,[6],inactive
same,Potency,[7],inactive
same,Potency,[8],inactive
same,Potency,[9],inactive
same,Potency,[10],inactive
same,Potency,[11],inactive
same,max response,[12],6.38%
same,Potency,[13],inactive
same,Potency,[14],inactive
same,Potency,[15],inactive
same,Potency,[16],inactive
same,Potency,[17],inactive
same,Potency,[18],inactive
CC/C(=C\C(=N/O)C(N)=O)C(C)[N+](=O)[O-] (stereo not given),Potency,[1],inactive
same,outcome,[19],inactive
same,Potency,[20],inactive
same,Potency,[3],inactive
same,"activity change, positive = activation",[4],4.01%
same,Potency,[5],inactive
same,Potency,[6],inactive
same,Potency,[7],inactive
same,Potency,[8],inactive
same,Potency,[10],inactive
same,Potency,[11],inactive
same,max response,[12],22.3%
same,Potency,[14],inactive
same,Potency,[15],inactive
same,Potency,[16],inactive
same,Potency,[18],inactive
Cn1c(N)nc2nc[nH]c2c1=O,Potency,[1],inactive
same,outcome,[19],inactive
same,Potency,[20],inactive
same,Potency,[5],inactive
same,Potency,[7],inactive
same,Potency,[8],inactive
same,Potency,[11],inactive
same,Potency,[13],inactive
same,Potency,[14],inactive
same,Potency,[15],inactive
same,Potency,[16],inactive
same,Potency,[17],21.6 µM (active)
NCCCOCCOCCOCCCN,Potency,[1],15.5 µM (active)
same,Potency,[2],inactive
same,Potency,[20],inactive
same,Potency,[5],inactive
same,Potency,[6],inactive
same,Potency,[7],inactive
same,Potency,[8],inactive
same,Potency,[9],inactive
same,Potency,[10],inactive
same,Potency,[11],inactive
same,max response,[12],-18%
same,Potency,[13],inactive
same,Potency,[14],inactive
same,Potency,[15],inactive
same,Potency,[16],inactive
same,Potency,[17],inactive
CN(c1nccc(=O)[nH]1)C1CCN(c2nc3ccccc3n2Cc2ccc(F)cc2)CC1,Potency,[1],inactive
same,outcome,[19],inactive
same,Potency,[20],inactive
same,Potency,[5],inactive
same,Potency,[7],inactive
same,Potency,[11],inactive
same,Potency,[13],inactive
same,Potency,[14],inactive
same,Potency,[15],inactive
same,Potency,[16],inactive
same,Potency,[17],inactive
same,Potency,[18],inactive
C=CC(=O)OCC(C)OCC(C)OCC(C)OC(=O)C=C (stereo not given),Potency,[1],inactive
same,Potency,[2],101 µM (active)
same,Potency,[6],43.6 µM (active)
same,Potency,[7],inactive
same,Potency,[9],54.9 µM (active)
same,Potency,[12],43.6 µM (active)
same,Potency,[13],inactive
same,Potency,[14],inactive
same,Potency,[15],54.9 µM (active)
same,Potency,[16],54.9 µM (active)
same,Potency,[17],49 µM (active)
same,Potency,[18],inactive
CC(=O)Nc1ccc(/C=N/NC(N)=S)cc1,Potency,[1],inactive
same,outcome,[19],inactive
same,Potency,[20],inactive
same,Potency,[5],inactive
same,Potency,[6],inactive
same,Potency,[7],inactive
same,Potency,[8],inactive
same,Potency,[9],inactive
same,Potency,[10],inactive
same,Potency,[11],inactive
same,max response,[12],0.836%
same,Potency,[14],inactive
same,Potency,[15],inactive
same,Potency,[17],inactive
same,Potency,[18],inactive
CN(C(=O)CCCOc1ccc2[nH]c(=O)ccc2c1)C1CCCCC1,Potency,[1],inactive
same,Potency,[2],inactive
same,"activity change, positive = activation",[4],-12.9% [at 42.5 µM]
same,Potency,[5],inactive
same,Potency,[7],inactive
same,Potency,[8],inactive
same,Potency,[9],inactive
same,Potency,[11],inactive
same,Potency,[14],inactive
same,Potency,[15],inactive
same,Potency,[16],inactive
same,Potency,[18],inactive
NC(N)=N/N=C/c1c(Cl)cccc1Cl,Potency,[1],inactive
same,Potency,[2],inactive
same,Potency,[20],inactive
same,"activity change, positive = activation",[4],-17.6% [at 42.5 µM]
same,Potency,[5],inactive
same,Potency,[7],inactive
same,Potency,[9],inactive
same,Potency,[10],inactive
same,Potency,[11],inactive
same,max response,[12],-22.8%
same,Potency,[13],inactive
same,Potency,[14],inactive
same,Potency,[15],inactive
c1ccc(-c2nc[nH]c2-c2ccccc2)cc1,Potency,[1],inactive
same,Potency,[2],inactive
same,Potency,[20],inactive
same,Potency,[5],inactive
same,Potency,[6],inactive
same,Potency,[7],inactive
same,Potency,[8],inactive
same,Potency,[9],inactive
same,Potency,[10],inactive
same,Potency,[11],inactive
same,max response,[12],-25%
same,Potency,[13],inactive
same,Potency,[15],inactive
same,Potency,[18],inactive
CN1CCC[C@@H]1c1cccnc1,Potency,[1],inactive
same,Potency,[2],inactive
same,Potency,[20],inactive
same,Potency,[5],inactive
same,Potency,[6],inactive
same,Potency,[7],inactive
same,Potency,[8],inactive
same,Potency,[9],inactive
same,Potency,[10],inactive
same,Potency,[11],inactive
same,max response,[12],7.25%
same,Potency,[13],inactive
same,Potency,[15],inactive
same,Potency,[16],inactive
same,Potency,[18],inactive
O=C(c1ccccc1)c1ccc2n1CCC2C(=O)O (stereo not given),Potency,[1],inactive
same,Potency,[2],inactive
same,Potency,[20],inactive
same,Potency,[5],inactive
same,Potency,[6],inactive
same,Potency,[7],inactive
same,Potency,[10],inactive
same,Potency,[11],inactive
same,max response,[12],0.683%
same,Potency,[13],inactive
same,Potency,[14],inactive
same,Potency,[15],inactive
same,Potency,[17],inactive
same,Potency,[18],inactive
CC(C)(C)c1ccc(OCC2CO2)cc1 (stereo not given),Potency,[1],inactive
same,outcome,[19],inactive
same,Potency,[3],inactive
same,"activity change, positive = activation",[4],3.37%
same,Potency,[5],inactive
same,Potency,[7],inactive
same,Potency,[8],inactive
same,Potency,[9],50 µM (active)
same,Potency,[10],inactive
same,Potency,[11],inactive
same,max response,[12],-5.37%
same,Potency,[14],inactive
same,Potency,[15],inactive
same,Potency,[16],inactive
same,Potency,[17],inactive
same,Potency,[18],inactive
CC1CCc2cc(F)cc3c(=O)c(C(=O)O)cn1c23 (stereo not given),Potency,[1],inactive
same,Potency,[2],inactive
same,Potency,[5],inactive
same,Potency,[6],inactive
same,Potency,[7],inactive
same,Potency,[8],inactive
same,Potency,[9],inactive
same,Potency,[10],inactive
same,Potency,[11],inactive
same,max response,[12],7.68%
same,Potency,[13],inactive
same,Potency,[14],inactive
same,Potency,[15],inactive
Oc1ccc(C(O)CNCCCCCCNCC(O)c2ccc(O)c(O)c2)cc1O (stereo not given),Potency,[1],inactive
same,outcome,[19],inactive
same,Potency,[20],inactive
same,"activity change, positive = activation",[4],1.29% [at 42.5 µM]
same,Potency,[5],inactive
same,Potency,[6],inactive
same,Potency,[7],inactive
same,Potency,[8],inactive
same,Potency,[10],inactive
same,Potency,[11],inactive
same,max response,[12],1.45%
same,Potency,[13],inactive
same,Potency,[14],inactive
same,Potency,[15],inactive
same,Potency,[16],inactive
same,Potency,[17],inactive
same,Potency,[18],inactive
